# Test: adipocyte viability effects, profiling panel, cell-based, 3T3-L1 adipocytes, calcein-AM fluorescence, 48 h, basal (AID 1163); also: test concentration not given here
# Conditions: 3T3-L1 adipocytes viability, higher = more signal
row,Structure (SMILES),z-score
1,COCCOC(=O)N1C(=O)[C@@]2(c3cc(C#Cc4ccc(OC)cc4)ccc31)[C@H](c1ccc(OCCO)cc1)N1[C@H](c3ccccc3)[C@H](c3ccccc3)OC(=O)[C@H]1[C@@H]2C(=O)NC[C@H](O)c1ccccc1,-0.129
2,CC1CC/C=C\[C@H]2OC34C=CCN(Cc5ccccc5)C(=O)[C@H]3N(CCCCCCO)C(=O)[C@@H]4C2C(=O)O1 (stereo not given in full),0.221
3,[N-]=[N+]=Nc1ccccc1[C@@H]1OC(c2ccc(OCCCO)cc2)=N[C@]1(CCS(=O)(=O)c1ccccc1)C(=O)NCC(O)CO (stereo not given in full),-0.375
4,COC(=O)[C@@]1(Cc2ccccc2)[C@H]2c3cc(C(=O)N(C)C)n(CCSC(=N)N)c3C[C@H]2CN1C(=O)c1ccccc1,0.451
5,CC(C)[Si](C#CCCc1ccccc1)(O[C@H](c1ccccc1)c1cn(Cc2ccccc2)nn1)C(C)C,0.254
6,O=C(NCc1ccc(F)cc1)[C@H]1C[C@H]2C(=O)N3CCC[C@H]3C(=O)N2[C@H]1c1ccc(O)cc1,0.625
7,COC(=O)[C@]1(Cc2ccccc2)N=C(c2ccc(OCCCO)cc2)O[C@@H]1c1ccccc1CN=[N+]=[N-],0.748
8,CC(C)C[C@@H]1NC(=O)[C@@H]2C[C@H](C(=O)NCCCCCCNC(=O)CS)[C@H](c3cccc(OCCO)c3)N2C1=O,-0.0252
9,O=C1O[C@@H](c2ccccc2)[C@@H](c2ccccc2)N2[C@@H](c3ccc(OCCO)cc3)[C@]3(C(=O)Nc4ccc(C#CCCO)cc43)[C@@H](C(=O)O)[C@H]12,-0.997
10,CCCC[C@H]1C[C@@H]1[C@@H]1N(C(C)=O)[C@H](c2cccc(OC)c2)CC12CC2,-0.134
